From paper PMC12820563, “FoxP3 forms a head-to-head dimer in vivo and stabilizes its multimerization on adjacent microsatellites” come the findings set out here.

In all, about 16,000 sequences were measured (“rpm ratio (pull-down/input)”: median about 0.5, highest 2% from about 5.5 on). What follows is part of a selection rich in the highest values, with near analogues and random picks from the rest.

In this assay the target is T1, MBP-FoxP3dN (Mus musculus, UniProt Q99JB6 188-423).
T1 sequence: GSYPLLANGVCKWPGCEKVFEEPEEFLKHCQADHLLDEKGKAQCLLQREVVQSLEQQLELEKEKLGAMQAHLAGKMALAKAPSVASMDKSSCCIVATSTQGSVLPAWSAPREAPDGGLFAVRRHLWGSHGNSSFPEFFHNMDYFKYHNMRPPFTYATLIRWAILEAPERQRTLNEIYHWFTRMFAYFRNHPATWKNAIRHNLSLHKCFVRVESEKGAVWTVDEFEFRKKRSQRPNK
The assay can be described thus: PD-seq (MBP pull-down with sequencing); 20 mM Tris-HCl pH 7.5, 100 mM NaCl, 1.5 mM MgCl2, 0.4 uM protein, 0.1 uM dsDNA library, 30 min, room temperature, amylose pull-down; high values mean tight binding. Conditions: protein: recombinant; tags: His6-MBP; chain copies: 2; dsDNA, one strand shown. An outline of the steps: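 Amylose resin was used to capture complexes formed during 30 min at room temperature in Tris pH 7.5 buffer with NaCl and MgCl2 between 0.4 µM His6-MBP-tagged mouse FoxP3 or FoxP1 fragment lacking the N-terminus, expressed in E. coli, and 0.1 µM Klenow-filled double-stranded degenerate DNA library. After three washes, the DNA was released with proteinase K, barcoded by PCR and sequenced on Illumina. Binding is pooled-replicate reads-per-million enrichment, pull-down over input.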
With “GATGATTGTTCTCCCAGCTGATGAATTCGTTTCCTCGAGTAAACAAATTTTCCTAATCTTTCTGTTCAAGCGCCATCTAC”, the binding signal was 1.76 RPM ratio (pull-down/input). For “GATGATTGTTCTCCCAGCTGATGAATTCTAGCCTTCGAGTAAACAAATTTTCCTAATCTTTCTGTTCAAGCGCCATCTAC” the value was 1.89 RPM ratio (pull-down/input); for “GATGATTGTTCTCCCAGCTGATGAATTTAGCCCGTCGAGTAAACAAATTTTCCTAATCTTTCTGTTCAAGCGCCATCTAC”, 1.59 RPM ratio (pull-down/input). On to “GATGATTGTTCTCCCAGCTGATGAATTCTGTTAATCGAGTAAACAAATTTTCCTAATCTTTCTGTTCAAGCGCCATCTAC”, for which the binding signal is 1.25 RPM ratio (pull-down/input). Regarding “GATGATTGTTCTCCCAGCTGATGAATTTGTAGTATCGAGTAAACAAATTTTCCTAATCTTTCTGTTCAAGCGCCATCTAC”, the binding signal was 5.7 RPM ratio (pull-down/input).

Consider “GATGATTGTTCTCCCAGCTGATGAATTGTTATTGTCGAGTAAACAAATTTTCCTAATCTTTCTGTTCAAGCGCCATCTAC”, for which the binding signal is 6.63 RPM ratio (pull-down/input). As for “GATGATTGTTCTCCCAGCTGATGAATTGTGCCACTCGAGTAAACAAATTTTCCTAATCTTTCTGTTCAAGCGCCATCTAC”, the binding signal is 6.84 RPM ratio (pull-down/input). The result for “GATGATTGTTCTCCCAGCTGATGAATTTGTTGTTTCGAGTAAACAAATTTTCCTAATCTTTCTGTTCAAGCGCCATCTAC” reads 7.66 RPM ratio (pull-down/input); that for “GATGATTGTTCTCCCAGCTGATGAATTCTTTTACTCGAGTAAACAAATTTTCCTAATCTTTCTGTTCAAGCGCCATCTAC”, 0.312 RPM ratio (pull-down/input). With “GATGATTGTTCTCCCAGCTGATGAATTGAGCTGGTCGAGTAAACAAATTTTCCTAATCTTTCTGTTCAAGCGCCATCTAC”, the binding signal is 0.419 RPM ratio (pull-down/input). The result for “GATGATTGTTCTCCCAGCTGATGAATTTTTTGTCTCGAGTAAACAAATTTTCCTAATCTTTCTGTTCAAGCGCCATCTAC” reads 0.367 RPM ratio (pull-down/input). The result for “GATGATTGTTCTCCCAGCTGATGAATTGCGACCGTCGAGTAAACAAATTTTCCTAATCTTTCTGTTCAAGCGCCATCTAC” reads 0.963 RPM ratio (pull-down/input). The result for “GATGATTGTTCTCCCAGCTGATGAATTGACAATGTCGAGTAAACAAATTTTCCTAATCTTTCTGTTCAAGCGCCATCTAC” reads 0.506 RPM ratio (pull-down/input).

Consider “GATGATTGTTCTCCCAGCTGATGAATTCGCAGCTTCGAGTAAACAAATTTTCCTAATCTTTCTGTTCAAGCGCCATCTAC”, for which the binding signal was 0.653 RPM ratio (pull-down/input). For “GATGATTGTTCTCCCAGCTGATGAATTGTTTTTCTCGAGTAAACAAATTTTCCTAATCTTTCTGTTCAAGCGCCATCTAC” the value was 4.35 RPM ratio (pull-down/input); for “GATGATTGTTCTCCCAGCTGATGAATTACTGATTTCGAGTAAACAAATTTTCCTAATCTTTCTGTTCAAGCGCCATCTAC”, 0.523 RPM ratio (pull-down/input). For “GATGATTGTTCTCCCAGCTGATGAATTCTAGCTGTCGAGTAAACAAATTTTCCTAATCTTTCTGTTCAAGCGCCATCTAC” the value was 0.392 RPM ratio (pull-down/input); for “GATGATTGTTCTCCCAGCTGATGAATTTTTTTAGTCGAGTAAACAAATTTTCCTAATCTTTCTGTTCAAGCGCCATCTAC”, 0.273 RPM ratio (pull-down/input). For the sequence “GATGATTGTTCTCCCAGCTGATGAATTCATGATGTCGAGTAAACAAATTTTCCTAATCTTTCTGTTCAAGCGCCATCTAC”, the binding signal was 0.987 RPM ratio (pull-down/input). The result for “GATGATTGTTCTCCCAGCTGATGAATTTACAGGATCGAGTAAACAAATTTTCCTAATCTTTCTGTTCAAGCGCCATCTAC” reads 0.329 RPM ratio (pull-down/input).

As to “GATGATTGTTCTCCCAGCTGATGAATTGGCATTCTCGAGTAAACAAATTTTCCTAATCTTTCTGTTCAAGCGCCATCTAC”, the binding signal is 3.49 RPM ratio (pull-down/input). For “GATGATTGTTCTCCCAGCTGATGAATTTACGCACTCGAGTAAACAAATTTTCCTAATCTTTCTGTTCAAGCGCCATCTAC” the value was 0.784 RPM ratio (pull-down/input); for “GATGATTGTTCTCCCAGCTGATGAATTAAGCATTTCGAGTAAACAAATTTTCCTAATCTTTCTGTTCAAGCGCCATCTAC”, 6.1 RPM ratio (pull-down/input); for “GATGATTGTTCTCCCAGCTGATGAATTTGCCTCCTCGAGTAAACAAATTTTCCTAATCTTTCTGTTCAAGCGCCATCTAC”, 2.37 RPM ratio (pull-down/input). As to “GATGATTGTTCTCCCAGCTGATGAATTCTTACGCTCGAGTAAACAAATTTTCCTAATCTTTCTGTTCAAGCGCCATCTAC”, the binding signal is 0.256 RPM ratio (pull-down/input). Turning to “GATGATTGTTCTCCCAGCTGATGAATTTGCTTTCTCGAGTAAACAAATTTTCCTAATCTTTCTGTTCAAGCGCCATCTAC”, the binding signal is 5.95 RPM ratio (pull-down/input). In the case of “GATGATTGTTCTCCCAGCTGATGAATTTTTGCACTCGAGTAAACAAATTTTCCTAATCTTTCTGTTCAAGCGCCATCTAC”, the binding signal was 0.699 RPM ratio (pull-down/input). For “GATGATTGTTCTCCCAGCTGATGAATTTCAGGGCTCGAGTAAACAAATTTTCCTAATCTTTCTGTTCAAGCGCCATCTAC” the value was 0.225 RPM ratio (pull-down/input). On to “GATGATTGTTCTCCCAGCTGATGAATTTTTTGTATCGAGTAAACAAATTTTCCTAATCTTTCTGTTCAAGCGCCATCTAC”, for which the binding signal was 0.521 RPM ratio (pull-down/input). For “GATGATTGTTCTCCCAGCTGATGAATTACCCAACTCGAGTAAACAAATTTTCCTAATCTTTCTGTTCAAGCGCCATCTAC” the value was 0.253 RPM ratio (pull-down/input); for “GATGATTGTTCTCCCAGCTGATGAATTCTGTATATCGAGTAAACAAATTTTCCTAATCTTTCTGTTCAAGCGCCATCTAC”, 5.72 RPM ratio (pull-down/input); for “GATGATTGTTCTCCCAGCTGATGAATTTAGCCATTCGAGTAAACAAATTTTCCTAATCTTTCTGTTCAAGCGCCATCTAC”, 4.73 RPM ratio (pull-down/input). For “GATGATTGTTCTCCCAGCTGATGAATTTGTGCATTCGAGTAAACAAATTTTCCTAATCTTTCTGTTCAAGCGCCATCTAC”, the binding signal is 7.63 RPM ratio (pull-down/input).
